# Test results as given in PubChem BioAssay (NCATS).
# Results filed as inconclusive are left out. Where a call stands in place of a potency, no number is given. Unmarked numbers belong to inactive results. Activity calls are given as the source filed them. The call rests on the fitted dose curve; in most records, active means well fitted curve in the direction sought with a large enough effect; inconclusive means small, poorly fitted or top-dose-only effect, or another doubt; inactive means no such curve, though single readings can be large; an effect the other way counts as inactive or inconclusive. *1 amine or outer side, *2 acyl side, *3 side chain or, on linkers, in order; H or OH if unused. Where a SMILES comes first, the peptide text is derived from it. Bridges are numbered along the chain shown (N, C = ends). [ ]: non-standard residue; d: D form. The star is where a group is joined. pTerphenylCO(4''-OnC5H11) = CCCCCOc1ccc(-c2ccc(-c3ccc(C(=O)*)cc3)cc2)cc1; Orn(4R-OH,5R-OH) = O=C([C@H](C[C@@H](O)[C@@H](O)N[*:3])N[*:1])[*:2]; hTyr(3S-OH,4S-OH) = N[C@H](C(=O)O)[C@H](O)[C@@H](O)c1ccc(O)cc1; Pro(3S-OH,4S-Me) = C[C@H]1CN[C@H](C(=O)O)[C@H]1O; Hyp = O=C(O)[C@@H]1C[C@@H](O)CN1
# Key:
# CRL-7250 = normal cell line; test: Cytotoxic Profiling of Annotated Libraries Using Quantitative High-Throughput Screening (AID 1296008); conditions: Five cell lines viability, CellTiter-Glo ATP luminescence, 48-72 h; max response: stronger effect = lower value; further: nearly all actives have a fitted effect of over 60% in size
# How it was run: (§1)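 Cells exposed to compounds for 48 or 72 hr at 37 degrees Celsius. Viability read as ATP-coupled luminescence with CellTiter-Glo after 10 min at room temperature.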
# HaCat = test: as above; conditions: Five cell lines viability, CellTiter-Glo ATP luminescence, 48-72 h; max response: stronger effect = lower value
# How it was run: as §1
# KB-3-1 = test: as above; conditions: Five cell lines viability, CellTiter-Glo ATP luminescence, 48-72 h; max response: stronger effect = lower value
# How it was run: as §1
# NIH3T3 = test: as above; conditions: Five cell lines viability, CellTiter-Glo ATP luminescence, 48-72 h; max response: stronger effect = lower value
# How it was run: as §1
# C33A = test: Primary qHTS to identify gynecologic anti-cancer compounds using libraries of approved drugs and bioactive compounds (AID 1345084); conditions: Gynecologic cancer cell panel viability, ATPlite luminescence, 48 h; series mostly up to 57.5 µM; further: nearly all actives have a fitted effect of over 55% in size
# How it was run: (§2)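 Cytotoxicity screen measuring ATP content by luciferase luminescence. Each compound is applied at five concentrations for 48 h at 37 C with 5% CO2.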
# CAOV3 = test: as above; conditions: Gynecologic cancer cell panel viability, ATPlite luminescence, 48 h; series mostly up to 57.5 µM
# How it was run: as §2
# CASKI = test: as above; conditions: Gynecologic cancer cell panel viability, ATPlite luminescence, 48 h; series mostly up to 57.5 µM
# How it was run: as §2
# Es-2 = test: as above; conditions: Gynecologic cancer cell panel viability, ATPlite luminescence, 48 h; series mostly up to 57.5 µM
# How it was run: as §2
# HeLa = test: as above; conditions: Gynecologic cancer cell panel viability, ATPlite luminescence, 48 h; series mostly up to 57.5 µM
# How it was run: as §2
# Hek293T = test: as above; conditions: Gynecologic cancer cell panel viability, ATPlite luminescence, 48 h, control line for the selectivity index; series mostly up to 57.5 µM
# How it was run: as §2
# JEG-3 = test: as above; conditions: Gynecologic cancer cell panel viability, ATPlite luminescence, 48 h; series mostly up to 57.5 µM
# How it was run: as §2
# OV90 = test: as above; conditions: Gynecologic cancer cell panel viability, ATPlite luminescence, 48 h; series mostly up to 57.5 µM
# How it was run: as §2
# Potency means the concentration at half of the fitted maximal effect.
compound,measurement,setting,value
COc1c(F)cccc1C(=O)N1C[C@@H](C)CC[C@H]1CNc1ccc(Br)cn1,max response,CRL-7250,-14.6%
same,max response,HaCat,1.51%
same,max response,KB-3-1,-16%
same,max response,NIH3T3,-27.7%
same,Potency,C33A,inactive
same,Potency,CAOV3,inactive
same,Potency,CASKI,inactive
same,Potency,Es-2,inactive
same,Potency,HeLa,inactive
same,Potency,Hek293T,inactive
same,Potency,JEG-3,inactive
same,Potency,OV90,inactive
Cc1ccc(C(C)C)c(O[C@@H]2O[C@H](CO)[C@@H](O)[C@H](O)[C@H]2O)c1,Potency,CRL-7250,16100 nM (active)
same,max response,HaCat,-17.5%
same,max response,KB-3-1,-7.27%
same,max response,NIH3T3,2.1%
same,Potency,C33A,inactive
same,Potency,CAOV3,inactive
same,Potency,CASKI,inactive
same,Potency,Es-2,inactive
same,Potency,HeLa,inactive
same,Potency,Hek293T,inactive
same,Potency,JEG-3,inactive
same,Potency,OV90,inactive
O=C(O)c1cccc(-c2ccc(-c3cn(C(=O)N4CCCCC4Cc4ccccc4)nn3)cc2)c1 (stereo unspecified),max response,CRL-7250,0.106%
same,max response,HaCat,-16.1%
same,max response,KB-3-1,9.26%
same,max response,NIH3T3,-1.06%
same,Potency,C33A,inactive
same,Potency,CAOV3,inactive
same,Potency,CASKI,inactive
same,Potency,Es-2,inactive
same,Potency,HeLa,inactive
same,Potency,Hek293T,inactive
same,Potency,JEG-3,inactive
same,Potency,OV90,inactive
Cc1[nH]c2ccccc2c1CCNCc1ccc(/C=C/C(=O)NO)cc1,Potency,CRL-7250,517 nM (active)
same,Potency,HaCat,184 nM (active)
same,Potency,KB-3-1,82 nM (active)
same,Potency,NIH3T3,366 nM (active)
same,Potency,C33A,251 nM (active)
same,Potency,CAOV3,1000 nM (active)
same,Potency,CASKI,447 nM (active)
same,Potency,Es-2,355 nM (active)
same,Potency,HeLa,126 nM (active)
same,Potency,Hek293T,1580 nM (active)
same,Potency,JEG-3,251 nM (active)
same,Potency,OV90,1000 nM (active)
Cc1cc(F)ccc1-c1nc(NCCN=C(N)NC#N)nc2c1ccc(=O)n2-c1c(F)cccc1F,max response,CRL-7250,1.44%
same,max response,HaCat,4.96%
same,max response,KB-3-1,0.209%
same,max response,NIH3T3,4.3%
same,Potency,C33A,inactive
same,Potency,CAOV3,inactive
same,Potency,CASKI,inactive
same,Potency,Es-2,inactive
same,Potency,HeLa,inactive
same,Potency,Hek293T,inactive
same,Potency,JEG-3,inactive
same,Potency,OV90,inactive
CC(=O)O[C@@H]1C[C@]2(C)[C@@]3(CCC4[C@@]5(C)CC[C@H](O[C@@H]6O[C@H](C(=O)O)[C@@H](O)[C@H](OC7OC(CO)C(O)C(O)[C@H]7O[C@@H]7O[C@@H](C)[C@H](O)[C@@H](O)[C@H]7O[C@@H]7OC[C@](O)(CO)[C@H]7O)[C@H]6OC6OC(CO)C(O)C(O)C6O)C(C)(C)C5CC[C@]42C)OC[C@@]12CCC(C)(C)CC23 (stereo partly specified),max response,CRL-7250,-2.03%
same,max response,HaCat,0.508%
same,max response,KB-3-1,-5.11%
same,max response,NIH3T3,0.621%
same,"activity change, negative = cytotoxicity",C33A,2.65% [at 6.55 µM]
same,"activity change, negative = cytotoxicity",CAOV3,0.174% [at 6.55 µM]
same,"activity change, negative = cytotoxicity",CASKI,16.9% [at 6.55 µM]
same,"activity change, negative = cytotoxicity",Es-2,-3.44% [at 6.55 µM]
same,"activity change, negative = cytotoxicity",HeLa,-0.755% [at 6.55 µM]
same,"activity change, negative = cytotoxicity",Hek293T,-10.7% [at 6.55 µM]
same,"activity change, negative = cytotoxicity",JEG-3,-4.85% [at 6.55 µM]
same,"activity change, negative = cytotoxicity",OV90,-14.9% [at 6.55 µM]
CCOC(=O)N1c2ccc(C(F)(F)F)cc2C(N(Cc2cc(C(F)(F)F)cc(C(F)(F)F)c2)C(=O)OC)CC1CC (stereo unspecified),max response,CRL-7250,-2.53%
same,max response,HaCat,-2.39%
same,max response,KB-3-1,-0.758%
same,max response,NIH3T3,3.11%
same,Potency,C33A,inactive
same,Potency,CAOV3,inactive
same,Potency,CASKI,inactive
same,Potency,Es-2,inactive
same,Potency,HeLa,inactive
same,Potency,Hek293T,inactive
same,Potency,JEG-3,inactive
same,Potency,OV90,inactive
"CCCCCOc1ccc(-c2ccc(-c3ccc(C(=O)N[C@H]4C[C@@H](O)[C@@H](O)NC(=O)[C@@H]5[C@@H](O)[C@@H](C)CN5C(=O)[C@H]([C@@H](C)O)NC(=O)[C@H]([C@H](O)[C@@H](O)c5ccc(O)cc5)NC(=O)[C@@H]5C[C@@H](O)CN5C(=O)[C@H]([C@@H](C)O)NC4=O)cc3)cc2)cc1 ({pTerphenylCO(4''-OnC5H11)}-[Orn(4R-OH,5R-OH)]T[Hyp][hTyr(3S-OH,4S-OH)]T[Pro(3S-OH,4S-Me)]; lactam 1-C)",max response,CRL-7250,4.73%
same,max response,HaCat,3.64%
same,outcome,KB-3-1,inactive
same,max response,NIH3T3,-1.62%
same,Potency,C33A,inactive
same,Potency,CAOV3,inactive
same,Potency,CASKI,inactive
same,Potency,Es-2,inactive
same,Potency,HeLa,inactive
same,Potency,Hek293T,inactive
same,Potency,JEG-3,inactive
same,Potency,OV90,inactive
O=[N+]([O-])c1cn2c(n1)OC[C@@H](OCc1ccc(-c3ccc(OC(F)(F)F)cc3)nc1)C2,max response,CRL-7250,2.36%
same,max response,HaCat,-7.6%
same,max response,KB-3-1,-0.53%
same,max response,NIH3T3,-0.0728%
same,Potency,C33A,inactive
same,Potency,CAOV3,inactive
same,Potency,CASKI,inactive
same,Potency,Es-2,inactive
same,Potency,HeLa,inactive
same,Potency,Hek293T,inactive
same,Potency,JEG-3,inactive
same,Potency,OV90,inactive
O=C(NC1CCC1)c1ccc(C#Cc2cccc(F)c2)nc1,max response,CRL-7250,-2.08%
same,max response,HaCat,-7.87%
same,max response,KB-3-1,8.07%
same,max response,NIH3T3,-25.1%
same,Potency,C33A,inactive
same,Potency,CAOV3,inactive
same,Potency,CASKI,inactive
same,Potency,Es-2,inactive
same,Potency,HeLa,inactive
same,Potency,Hek293T,inactive
same,Potency,JEG-3,inactive
same,Potency,OV90,inactive
CCC[C@H](N[C@H]1CCc2cc(F)cc(F)c2C1)C(=O)Nc1cn(C(C)(C)CNCC(C)(C)C)cn1,max response,CRL-7250,4.72%
same,max response,HaCat,-2.54%
same,max response,KB-3-1,-17.7%
same,max response,NIH3T3,-10.9%
same,Potency,C33A,inactive
same,Potency,CAOV3,inactive
same,Potency,CASKI,inactive
same,Potency,Es-2,inactive
same,Potency,HeLa,inactive
same,Potency,Hek293T,inactive
same,Potency,JEG-3,inactive
same,Potency,OV90,inactive
C=C1C(=O)OC[C@@H]1C/C=C(\C)CC1CC(C)C(=O)O1 (stereo partly specified),max response,CRL-7250,-16.8%
same,max response,HaCat,2.44%
same,outcome,KB-3-1,inactive
same,max response,NIH3T3,-3.27%
same,Potency,C33A,inactive
same,Potency,CAOV3,inactive
same,Potency,CASKI,inactive
same,Potency,Es-2,inactive
same,Potency,HeLa,inactive
same,Potency,Hek293T,inactive
same,Potency,JEG-3,inactive
same,Potency,OV90,inactive
CC(C)(Cc1ccccc1)NCC(O)c1ccc(O)c(NS(C)(=O)=O)c1 (stereo unspecified),max response,CRL-7250,0.0508%
same,max response,HaCat,2.45%
same,max response,KB-3-1,-4.4%
same,max response,NIH3T3,0.817%
same,Potency,C33A,inactive
same,Potency,CAOV3,inactive
same,Potency,CASKI,inactive
same,Potency,Es-2,inactive
same,Potency,HeLa,inactive
same,Potency,Hek293T,inactive
same,Potency,JEG-3,inactive
same,Potency,OV90,inactive
